According to PubChem BioAssay:
Calls of active or inactive are those of the source.

Test: A549 lung cancer cell viability effects, profiling panel, resazurin fluorescence, 24 h, PK04 Diversity Set (AID 1171); further: test concentration not given here
Settings: higher = more signal, called active from +8 up or from −8 down
With `COCCOC(=O)N1C(=O)[C@@]2(c3cc(C#CCNC(N)=O)ccc31)[C@H](C(=O)N1CCc3cc(OC)c(OC)cc3C1)[C@H]1C(=O)O[C@H](c3ccccc3)[C@H](c3ccccc3)N1[C@@H]2c1ccc(OCCO)cc1` the z-score was 0.0245 (inactive).
For `CCOC(=O)C1=CC[C@@H](c2ccccc2)N(S(=O)(=O)c2ccc(C)cc2)[C@H]1C(=O)OCC`, the z-score was 0.706 (inactive).
In the case of `O=C(CS)NCCCCCCNC(=O)[C@@H]1C[C@@H]2C(=O)N3CCC[C@H]3C(=O)N2[C@@H]1c1ccc(O)cc1`, the z-score is reported as -0.331 (inactive).
With `CCOC(=O)C1=CCC(c2ccc([N+](=O)[O-])cc2)N(S(=O)(=O)c2ccc(C)cc2)C1` (stereo not given) the z-score was 0.395 (inactive).
In the case of `COCCOC(=O)N1C(=O)[C@@]2(c3cc(C#CCNC(N)=O)ccc31)[C@H](c1ccc(O)cc1)N1[C@H](c3ccccc3)[C@H](c3ccccc3)OC(=O)[C@H]1[C@@H]2C(=O)Nc1nc2ccccc2s1`, the z-score is reported as 1.69 (inactive).
In the case of `O=c1cccc(CCc2ccccc2)o1`, the z-score is reported as -0.574 (inactive).
For `O=C1N(CCS(=O)(=O)c2ccccc2)Cc2ccccc2[C@H]2OC(c3ccc(OCCCO)cc3)=N[C@@]12CCS(=O)(=O)c1ccccc1`, the z-score was 0.908 (inactive).
For `CN(C)C(=O)[C@@]1(CCC(=O)OC(C)(C)C)N=C(c2ccc(OCCCO)cc2)O[C@H]1c1ccccc1`, the z-score was 0.107 (inactive).
In the case of `O=C1C2C=CC(C(O)c3ccc(-c4ccccc4)s3)N(n3cnnc3)C2C(=O)N1Cc1ccccc1` (stereo not given), the z-score is reported as -1 (inactive).
With `CC(C)C(O)C1C=CC2C(=O)N(c3ccccc3)C(=O)C2N1Nc1ccc(C#N)cc1` (stereo not given) the z-score was -0.796 (inactive).
